proKLK7 act = activators of human kallikrein-7 zymogen; 370,000 compounds, 0.9% hits; activation, % at 7 µM; P49862; purified proKLK7, EDANS-DABCYL substrate fluorescence; 100% is mature enzyme control, 0% vehicle; AID 652039;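 active means activation above the mean of all tested compounds plus 3 SD, computed per campaign excluding outliers beyond control limits, cut at about 13% in these data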
PLCg1 inh = PLC-gamma1 (human) inhibition, primary screen; purified PLC-gamma1, fluorogenic substrate, fluorescence; P19174; 370,000 compounds, 0.84% hits; inhibition, % at 12.2 µM; in the data active means inhibition above about 9.5%
ADAM17 inh = inhibitors of human ADAM17 | AID 720648 | P78536 | inhibition, % at 6.95 µM | 370,000 compounds, 0.83% hits | recombinant ADAM17, EDANS/DABCYL FRET peptide cleavage;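 active means inhibition above the mean of compounds lying between control limits plus 3 SD, set per campaign, cut at about 8.5% in these data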
PLCb3 inh = inhibitors of human phospholipase C beta3 | Purified PLC-beta3, fluorogenic substrate, fluorescence | inhibition, % at 12.2 µM | 370,000 compounds, 0.18% hits; in the data active means inhibition above about 11%
ADAM10 inh = ADAM10 inhibition, QFRET primary screen; 370,000 compounds, 0.62% hits; AID 720582; recombinant ADAM10, EDANS/DABCYL FRET peptide cleavage, 3 h; inhibition, % at 7 µM;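 active means inhibition above a per-campaign cutoff equal to the mean of compounds falling between control-based bounds plus 3 SD, cut at about 20% in these data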
Target sequence (O14672 214-748 limits assumed): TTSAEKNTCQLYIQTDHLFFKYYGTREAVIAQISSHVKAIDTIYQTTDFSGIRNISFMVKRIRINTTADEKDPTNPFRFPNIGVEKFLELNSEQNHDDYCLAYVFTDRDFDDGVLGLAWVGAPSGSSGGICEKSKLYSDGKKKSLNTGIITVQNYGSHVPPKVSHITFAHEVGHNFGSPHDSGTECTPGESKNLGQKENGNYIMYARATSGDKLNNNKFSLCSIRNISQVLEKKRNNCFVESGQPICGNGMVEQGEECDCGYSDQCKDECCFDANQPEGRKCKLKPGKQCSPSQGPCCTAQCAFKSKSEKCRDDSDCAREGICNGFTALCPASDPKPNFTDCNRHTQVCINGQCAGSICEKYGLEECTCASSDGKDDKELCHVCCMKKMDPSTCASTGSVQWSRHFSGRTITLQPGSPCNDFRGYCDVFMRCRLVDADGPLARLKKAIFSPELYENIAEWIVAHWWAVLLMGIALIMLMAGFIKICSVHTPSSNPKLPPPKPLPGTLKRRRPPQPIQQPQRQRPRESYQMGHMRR
KLK7 act conf = confirmation of human kallikrein-7 zymogen activators; shares compounds with proKLK7 act; purified proKLK7, EDANS-DABCYL substrate fluorescence; scaled: vehicle 0, mature enzyme 100; activation, % at 7 µM; 3,200 compounds, 68% hits; AID 686949;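 active means activation, as change over the incubation, above the mean of all tested compounds plus 3 SD, cut at about 13% in these data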
EDANS-DABCYL int = optically interferes with EDANS-DABCYL signal, flagging KLK7 hits | activation, % at 7 µM | AID 686952 | EDANS-DABCYL substrate fluorescence interference, no enzyme, 4 h; solvent 0%, active enzyme control 100% | shares compounds with proKLK7 act | 3,200 compounds, 80% hits;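 active means activation above the all-compound mean plus 3 SD, ignoring values outside control-based bounds, cut at about 4.8% in these data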;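 further: value is the 4 h activation minus the activation read at time zero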
EDANS interf = EDANS fluorescence interference in dose response, no enzyme. shares compounds with proKLK7 act. 250 compounds, 20% hits. EDANS-DABCYL peptide fluorescence interference. EC50, µM;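 active means compounds that raise the fluorescence signal in this interference counterscreen, with EC50 at or below 10 µM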;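 further: intact quenched peptide substrate alone read at 355 nm excitation and 520 nm emission; signal is fluorescence gain from T0 to T4 after four hours at room temperature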
Hits are given with their value; . = inactive; / = no result given. Only some compounds are listed: those with a hit (about 2.9% of all), similar ones and a draw of the others.

SMILES	proKLK7 act	PLCg1 inh	ADAM17 inh	PLCb3 inh	ADAM10 inh	KLK7 act conf	EDANS-DABCYL int	others
CCOC(=O)c1cn(C2CC2)c2c(F)c(NCCCN(C)C)c(F)cc2c1=O	19.9	.	.	.	.	.	12.1
CCn1c(/C=C/c2ccccc2)nc2ccccc21	.	.	.	.	.	/	/
Cn1c(CC(=O)Nc2ccc(Cl)c(Cl)c2)nnc1SCC(=O)Nc1nccs1	.	.	.	.	.	/	/
O=C(COC(=O)c1cc(Cl)ccc1O)Nc1cc(C(F)(F)F)ccc1N1CCOCC1	16	.	.	.	.	23	22
CC(C)C[C@H](NC(=O)c1nc[nH]c1C(=O)N[C@@H](CC(C)C)C(=O)OCc1ccccc1)C(=O)OCc1ccccc1	.	.	.	.	.	/	/
CCOC(=O)C(=NC(C)CC)NNc1ccc(Br)cc1 (stereo not given)	16	.	.	.	.	24	26
FC(F)(F)c1nc(-c2ccncc2)ncc1-c1nnnn1-c1ccccc1	.	.	.	.	.	/	/
CCOc1c(N2CC(C)OC(C)C2)c(=O)c1=O (stereo not given)	.	.	.	.	.	/	/
C=CCNc1ncnc2c1ncn2[C@H]1CN(Cc2cc(OC)c(OC)c(OC)c2)C[C@@H](CO)O1	.	.	.	.	.	/	/
Cc1nc2c(c3c1[nH]c1ccccc13)C(O)CC(C)(C)C2 (stereo not given)	34.1	.	.	.	.	41.3	40.2
CCCCc1cc(=O)oc2cc(O)ccc12	56.0	.	.	.	.	79.1	78.5
CC(=O)Nc1cccc(C(=O)Oc2cccc(C)c2)c1O	40	.	.	.	.	48	51
Cc1nn(-c2ccccc2)c2c1C(O)CC(C)(C)C2 (stereo not given)	.	.	.	.	.	/	/
O=C(Nc1ccc(Cl)cc1)c1cccs1	.	.	.	.	.	/	/
CN(CCO)c1nc(N)c(C#N)c(CC#N)c1C#N	.	.	.	.	.	/	/
Nc1ccc2cc3[nH]c4cc(N)ccc4c3nc2c1	86.0	.	.	.	.	74.8	75.1
C=CCNc1oc(/C=C/c2ccccc2)nc1C#N	46	.	.	.	.	66	68
c1ccc(C[n+]2cccc3c4ccccc4ccc32)cc1	16	.	.	.	.	22	28
COc1ccc(-n2nc(C(=O)NCC(=O)Nc3cc(OC)c(OC)c(OC)c3)c3ccccc3c2=O)cc1OC	42.4	.	.	.	.	65.6	66.2
COc1ccc(OC)c(/C=N/NC(=O)CCc2c(C)n[nH]c2C)c1	17	.	.	.	.	32	35
CCOC(=O)N1CCC(N2CCCC(C(=O)c3cc(C)c(OC)c(C)c3)C2)CC1 (stereo not given)	.	.	.	.	.	/	/
CN(C)c1ccc(-c2nc3cc(N)ccc3o2)cc1	23	.	.	.	.	.	24
O=C(NCCCn1ccnc1)C(F)(F)C(F)(F)C(=O)NCCCn1ccnc1	.	.	.	.	.	/	/
CCCc1cc(=O)oc2c(CN3CCN(C)CC3)c(O)ccc12	45.7	.	.	.	.	66.4	74.9
O=C(COC(=O)c1cc(Cl)ccc1O)NNC(=O)c1ccccc1F	86	.	.	.	.	137	124
SMILES	proKLK7 act	PLCg1 inh	ADAM17 inh	PLCb3 inh	ADAM10 inh	KLK7 act conf	EDANS-DABCYL int	others
O=C1OCCN1C(=O)[C@H]1[C@H](c2ccccc2)C(c2ccc(F)cc2)=NN1c1ccc(Br)cc1	.	.	.	.	.	/	/
Cc1ccc(C2C=C(c3ccccc3OC(F)F)Nc3ncnn32)cc1 (stereo not given)	18	.	.	.	.	76	80
CCN1CCN(Cc2c(O)ccc3c2O/C(=C\c2ccc(C)cc2)C3=O)CC1	44.0	.	.	.	.	18.2	7.1	EDANS interf=.
COc1ccc([C@@H]2[C@@H]3C(=O)N(C(C)(C)C)C(=O)[C@@H]3[C@]3(Cc4ccccc4)C(=O)N(c4ccccc4)C(=O)N23)cc1	.	.	.	.	.	/	/
Cc1nc2c(-c3ccccc3)c(C)nn2c(C)c1CCC(=O)NC(C)CCc1ccco1 (stereo not given)	.	.	.	.	.	/	/
CCc1ccc(/C=C2\Oc3c(ccc(O)c3CN3CCN(C)CC3)C2=O)cc1	57.7	.	.	.	.	17.5	36.7
O=C1CC(N2CCN(Cc3ccc4c(c3)OCO4)CC2)C(=O)N1c1cccc(Cl)c1 (stereo not given)	.	.	.	.	.	/	/
O=C(Nc1ccc2c(c1)OCO2)C(c1ccc(Cl)cc1)N1CCC2(CC1)OCCO2 (stereo not given)	18	.	.	.	.	.	.
O=C(c1ccccc1)C1OC1C(=O)c1ccccc1 (stereo not given)	.	.	.	.	.	/	/
CC/C(=N\NC(=O)C1CCCC1)c1ccc(Br)cc1	.	.	.	.	.	/	/
COc1cccc(Oc2c(C)oc3c(CN4CCCCC4)c(O)ccc3c2=O)c1	61	.	.	.	.	61	71
COC(=O)C[C@@H]1CC[C@@H]2[C@@H](COc3ccc(NS(=O)(=O)c4ccc(F)cc4)cc3C(=O)N2C)O1	.	.	.	.	.	/	/
CN1CCC(=NNC(=O)c2ccc(N(Cc3ccccc3Cl)S(C)(=O)=O)cc2)CC1	.	.	.	.	.	/	/
FC(F)(F)c1ccccc1CN1CCC(Cc2ccccc2)CC1	.	.	.	.	.	/	/
CCCC1C2CN(C(C)C)CC=C2C(C#N)=C(N)C1(C#N)C#N (stereo not given)	24	.	.	.	.	.	14
CCN(CC)S(=O)(=O)c1cc(NS(=O)(=O)c2c(Cl)cccc2Cl)ccc1C	.	.	.	.	.	/	/
CC1(c2ccccc2)NC(=O)N(CC(=O)Nc2ccc(S(N)(=O)=O)cc2)C1=O (stereo not given)	.	.	.	.	.	/	/
Cc1ccc(NC(=S)NNC(=O)c2c(Cl)c(C)nn2C)cc1	.	.	.	.	.	/	/
O=C(Nc1cc(C(F)(F)F)ccc1N1CCOCC1)c1cnccn1	.	.	.	.	.	/	/
COc1cccc2c1C(=O)O/C2=C/c1ccc2c(c1)OCO2	16.0	.	.	.	.	.	.
COc1cc2c(cc1OC)C(=O)CCS2	14	.	.	.	.	16	22
CCNc1nc(C)c(CN(C(C)=O)c2ccccc2)nc1C#N	33	.	.	.	.	28	24	EDANS interf=.
CCOC(=O)C(=O)Cc1nc(OCc2ccccc2)cc(OCc2ccccc2)n1	.	.	.	.	.	/	/
N#CC1C(=O)Nc2cccnc21 (stereo not given)	36.6	.	.	.	.	33.9	33.3
CCOC(=O)c1c(C)n(C)c2ccc(OCC(O)CN(CC)CC)cc12 (stereo not given)	.	.	.	.	.	/	/
COC(=O)[C@H]1C[C@@]2(O)CN(S(=O)(=O)c3ccc(C)cc3)C[C@@]2(OC(=O)NCc2ccccc2)C[C@H]1C(=O)OC	.	.	.	.	.	/	/
Cn1cccc1-c1nc2ccc(NC(=O)c3ccccc3)cc2[nH]1	.	.	.	.	.	/	/
Cn1c(=O)c(C(=O)c2ccccc2)c(O)c2ccccc21	.	.	.	.	.	/	/
CCOC(=O)c1c(CSc2ccccc2)n(C)c2ccc(O)cc12	.	.	.	.	.	/	/

Compound activity (PubChem BioAssay)
